{"source": "paper PMC4336329", "about": "(PLoS ONE, 2015)", "note": "The whole screen tested about 310,000 compounds, of which about 14,000 (4.5%) showed an effect of 50% or more. The effect is printed as a negative number. The list comes from a sample in which strong results are over-represented; it also holds similar structures and randomly drawn compounds.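 Note: peak tail current of the secondary pulse compared with the same well before compound.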"}
{"target": "human ether-à-go-go-related gene (hERG) potassium channel (human, UniProt Q12809)", "sequence (Q12809 whole entry, looked up)": "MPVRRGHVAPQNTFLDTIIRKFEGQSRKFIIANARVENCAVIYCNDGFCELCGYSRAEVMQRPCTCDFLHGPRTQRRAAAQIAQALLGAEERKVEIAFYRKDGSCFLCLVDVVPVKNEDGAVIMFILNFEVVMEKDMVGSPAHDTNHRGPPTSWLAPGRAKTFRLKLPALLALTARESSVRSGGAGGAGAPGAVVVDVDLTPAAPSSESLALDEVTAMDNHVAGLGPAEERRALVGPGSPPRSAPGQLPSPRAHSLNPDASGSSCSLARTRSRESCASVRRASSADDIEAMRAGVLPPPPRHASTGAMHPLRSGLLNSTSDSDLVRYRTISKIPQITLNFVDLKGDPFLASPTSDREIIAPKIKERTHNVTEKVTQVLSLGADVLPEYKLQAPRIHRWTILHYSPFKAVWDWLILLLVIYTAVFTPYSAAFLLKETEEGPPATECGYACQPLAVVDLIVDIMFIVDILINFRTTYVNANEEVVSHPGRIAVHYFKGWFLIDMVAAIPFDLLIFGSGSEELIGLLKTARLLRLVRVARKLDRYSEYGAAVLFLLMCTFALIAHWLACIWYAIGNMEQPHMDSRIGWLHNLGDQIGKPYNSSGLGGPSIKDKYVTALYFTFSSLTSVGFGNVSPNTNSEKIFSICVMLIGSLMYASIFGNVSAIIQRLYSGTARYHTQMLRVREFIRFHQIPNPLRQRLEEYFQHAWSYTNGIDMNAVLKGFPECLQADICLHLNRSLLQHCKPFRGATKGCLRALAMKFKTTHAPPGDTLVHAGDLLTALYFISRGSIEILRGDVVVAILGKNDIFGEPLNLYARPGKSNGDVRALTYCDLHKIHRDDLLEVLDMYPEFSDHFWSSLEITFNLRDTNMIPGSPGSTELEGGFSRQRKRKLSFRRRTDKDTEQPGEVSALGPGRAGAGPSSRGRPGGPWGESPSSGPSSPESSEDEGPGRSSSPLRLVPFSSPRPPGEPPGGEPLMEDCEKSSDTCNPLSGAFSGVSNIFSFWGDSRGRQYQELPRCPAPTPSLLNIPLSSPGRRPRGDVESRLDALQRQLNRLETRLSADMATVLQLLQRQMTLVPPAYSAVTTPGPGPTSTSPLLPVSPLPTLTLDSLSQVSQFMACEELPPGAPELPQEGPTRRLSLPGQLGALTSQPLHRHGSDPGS", "assay": "primary screen, population patch clamp on CHO cells stably expressing hERG; higher = less effect of the substance", "units": {"hERG current change (%, negative = inhibition) at 10uM": "%"}}
{"smiles": "CCn1c(C)c(C(C)=O)c(N2CCN(c3cccc(Cl)c3)CC2)nc1=S", "hERG current change (%, negative = inhibition) at 10uM": -27.6}
{"smiles": "CCOc1ccc(N2C(=O)CC(N3CCN(c4ccc(Cl)cc4)CC3)C2=O)cc1", "note": "(centres unmarked)", "hERG current change (%, negative = inhibition) at 10uM": 18.5}
{"smiles": "COc1cc(CN(C)CC2CCCN(CCc3ccc(F)cc3)C2)c(Cl)cc1O", "note": "(centres unmarked)", "hERG current change (%, negative = inhibition) at 10uM": -30}
{"smiles": "CCOc1nc(Nc2ccc(OC)c(Cl)c2)nc(N2CCN(c3ccc(OC)cc3)CC2)n1", "hERG current change (%, negative = inhibition) at 10uM": 14.9}
{"smiles": "N#C/C(=C\\c1cccnc1)c1ccc([N+](=O)[O-])cc1", "hERG current change (%, negative = inhibition) at 10uM": -56.3}
{"smiles": "COCCn1c(SCC(=O)NCc2ccccc2)nnc1-c1ccco1", "hERG current change (%, negative = inhibition) at 10uM": 5.7}
{"smiles": "O=C(CSc1nc2ncc(Br)cc2[nH]1)c1cccc([N+](=O)[O-])c1", "hERG current change (%, negative = inhibition) at 10uM": -45.7}
{"smiles": "CC(=O)c1ccc(NC(=O)N2CCN(c3ccc(C)cc3)C(C)C2)cc1", "note": "(centres unmarked)", "hERG current change (%, negative = inhibition) at 10uM": -19.6}
{"smiles": "CCOc1ccc(-n2c(COc3ccccc3)nnc2SCC(N)=O)cc1", "hERG current change (%, negative = inhibition) at 10uM": -13.8}
{"smiles": "CC1(c2nnc(Cc3ccccc3)o2)CC(c2ccc(Cl)cc2)=NO1", "note": "(centres unmarked)", "hERG current change (%, negative = inhibition) at 10uM": -23.3}
{"smiles": "O=C(COc1ccc(Cl)cc1)N1CCN(C(=O)c2cccc(F)c2)CC1", "hERG current change (%, negative = inhibition) at 10uM": -58.5}
{"smiles": "O=S(=O)(c1ccc(F)cc1)N1CCC(c2nc3ccccc3[nH]2)CC1", "hERG current change (%, negative = inhibition) at 10uM": -2.46}
{"smiles": "CCN1/C(=C2/SC(=S)N(C)C2=O)C=Cc2cc(C)ccc21", "hERG current change (%, negative = inhibition) at 10uM": -1.96}
{"smiles": "Cc1nn(Cc2ccc(Cl)cc2Cl)c(C)c1NC(=O)CCl", "hERG current change (%, negative = inhibition) at 10uM": -60.9}
{"smiles": "COc1ccc(C(=O)N/N=C/c2c(CO)cnc(C)c2O)cc1", "hERG current change (%, negative = inhibition) at 10uM": -1.9}
{"smiles": "O=C(c1cccc([N+](=O)[O-])c1)c1ccc2c(c1)OCCOCCOCCOCCO2", "hERG current change (%, negative = inhibition) at 10uM": -69.8}
{"smiles": "CC1(c2nnc(Cc3ccccc3)o2)CC(c2ccc([N+](=O)[O-])cc2)=NO1", "note": "(centres unmarked)", "hERG current change (%, negative = inhibition) at 10uM": -63.2}
{"smiles": "CCC(Cc1c(I)cc(I)c(N)c1I)C(=O)O", "note": "(centres unmarked)", "hERG current change (%, negative = inhibition) at 10uM": -0.155}
{"smiles": "COc1ccc(C(=O)C[n+]2ccc3c(c2)nc(-c2cc(OC)c(OC)cc2OC)n3C)cc1.[Br-]", "hERG current change (%, negative = inhibition) at 10uM": 6.93}
{"smiles": "CC(NC(=O)COC(=O)c1cc([N+](=O)[O-])ccc1N1CCOCC1)c1ccc(F)cc1", "note": "(centres unmarked)", "hERG current change (%, negative = inhibition) at 10uM": -56.8}
{"smiles": "COC(=O)c1ccccc1NC(=O)c1cc[n+](C)cc1", "hERG current change (%, negative = inhibition) at 10uM": 11.8}
{"smiles": "O=C(O)C(=O)O.c1ccc(OCCCN2CCCC2)cc1", "hERG current change (%, negative = inhibition) at 10uM": -7.18}
{"smiles": "COc1ccc(OCCn2cncn2)cc1", "hERG current change (%, negative = inhibition) at 10uM": 12.6}
{"smiles": "Cc1ccc(CC(=O)O/N=C(\\N)Cc2ccc([N+](=O)[O-])cc2)cc1", "hERG current change (%, negative = inhibition) at 10uM": 0.827}
{"smiles": "Cc1ccc(CNC(=O)c2cc(-c3ccccc3C)n(CC3CC(c4cccc([N+](=O)[O-])c4)=NO3)n2)cc1", "note": "(centres unmarked)", "hERG current change (%, negative = inhibition) at 10uM": 13.6}
{"smiles": "COc1ccc(C(=O)NCc2cc(C)nc3ccccc23)cc1", "hERG current change (%, negative = inhibition) at 10uM": -13.6}
{"smiles": "COc1ccc(-c2nn(-c3ccccc3)cc2C(=O)NC(=S)N2CCOCC2)cc1OC", "hERG current change (%, negative = inhibition) at 10uM": 30.1}
{"smiles": "O=S(=O)(/C=C/c1ccccc1)N1CCN(Cc2ccccc2)CC1", "hERG current change (%, negative = inhibition) at 10uM": -25.3}
{"smiles": "COc1ccc(C2SCC(=O)N2C)cc1", "note": "(centres unmarked)", "hERG current change (%, negative = inhibition) at 10uM": 1.55}
{"smiles": "O=C(CSc1n[nH]c(-c2ccncc2)n1)Nc1ccc(Br)cc1", "hERG current change (%, negative = inhibition) at 10uM": -2.1}
{"smiles": "CCOC(=O)C1(Cc2ccccc2C)CCCN(S(C)(=O)=O)C1", "note": "(centres unmarked)", "hERG current change (%, negative = inhibition) at 10uM": 16.5}
{"smiles": "CC(=O)Nc1ccc(S(=O)(=O)Nc2nc3ccccc3nc2Nc2ccccc2)cc1", "hERG current change (%, negative = inhibition) at 10uM": 10.3}
{"smiles": "CC(=O)Nc1nc2ccc(S(=O)(=O)N3CCCCC3)cc2s1", "hERG current change (%, negative = inhibition) at 10uM": 11.4}
{"smiles": "O=C(N1CCOCC1)N1CCN(S(=O)(=O)N2CCOCC2)CC1", "hERG current change (%, negative = inhibition) at 10uM": 11.3}
{"smiles": "CC(CCc1ccccc1)NC(=O)CN1CCN(Cc2ccccc2)C1=O", "note": "(centres unmarked)", "hERG current change (%, negative = inhibition) at 10uM": -18.2}
{"smiles": "NC(=O)C(=O)N/N=C/c1c2ccccc2cc2ccccc12", "hERG current change (%, negative = inhibition) at 10uM": -11.1}
{"smiles": "CC1CCCCC1NC(=O)COn1nnc2ccc(Cl)cc21", "note": "(centres unmarked)", "hERG current change (%, negative = inhibition) at 10uM": -14.3}
{"smiles": "CCN(CC)CCSc1nc(O)c(-c2ccccc2)c(=O)n1-c1ccccc1.Cl", "hERG current change (%, negative = inhibition) at 10uM": 12.1}
{"smiles": "Cc1cccn2c(=O)c3cc(C(=O)NC4CCCCC4)c(=N)n(CCN4CCOCC4)c3nc12", "hERG current change (%, negative = inhibition) at 10uM": -87}
{"smiles": "CCCCn1c2c(c(=O)n(C)c1=O)C(c1ccc(OC)cc1)N1CCCCCC1=N2", "note": "(centres unmarked)", "hERG current change (%, negative = inhibition) at 10uM": -21.9}
{"smiles": "COc1ccc2[nH]c3c(c2c1)CCN1C(=O)N([C@@H](C)C(=O)NCc2ccccc2OC)C(=O)[C@]31C", "hERG current change (%, negative = inhibition) at 10uM": -17.2}
{"smiles": "NNC(=O)COc1ncn(-c2ccccc2)n1", "hERG current change (%, negative = inhibition) at 10uM": 18}
{"smiles": "O=c1c2ccccc2c(C=NCCc2ccccc2)c(O)n1Cc1ccccc1", "hERG current change (%, negative = inhibition) at 10uM": -5.61}
{"smiles": "COC(=O)c1ccc(NC(=S)N2CCC(C(N)=O)CC2)cc1", "hERG current change (%, negative = inhibition) at 10uM": 12.2}
{"smiles": "O=C(NC12CC3CC(CC(C3)C1)C2)c1cccc(OC(F)F)c1", "hERG current change (%, negative = inhibition) at 10uM": -55.2}
{"smiles": "COc1cc(OC)cc(C(=O)Nc2cccc(NC(C)=O)c2)c1", "hERG current change (%, negative = inhibition) at 10uM": -1.56}
{"smiles": "CCN(CC)CCn1c(SCC(=O)Nc2ccc3c(c2)CCC3)nc2ccccc2c1=O", "hERG current change (%, negative = inhibition) at 10uM": -83}
